Screening data: PubChem BioAssay, National Center for Advancing Translational Sciences (NCATS)
Pf growth 96h – P. falciparum growth inhibition at 96 hour, primary screen for plastid delayed-death inhibitors. P. falciparum luciferase reporter growth, 96 h. Potency, µM (highest dose often 28.7 µM), without a hit: at the top dose activity change, negative = inhibition, hits mostly inhibitors. 6.9% of 320,000 active; also: potency is read from the fitted curve at half-maximal effect; % is scaled to controls: 0 for no effect and ±100 for the full control effect
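Two-generation exposure (96 h) targets delayed-death phenotype. Reporter parasites carrying integrated firefly luciferase, in red cells at 2% hematocrit and 0.05% parasitemia final, kept at 37 C, 5% CO2; luminescence loss indicates inhibition.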
Shiga inhibitor – Shiga toxin inhibition | Vero cells, Shiga toxin protein synthesis inhibition reporter | 9.2% of 290,000 active | inhibition, % at 38.7 µM; in the data active = inhibition mostly above about 28%, no sharp cut-off; inactive = mostly below about 43%; also: 0% is about no effect
Cycloheximide cs – counter-screen for Shiga toxin inhibitors: cycloheximide protein synthesis inhibition; cell reporter, cycloheximide protein synthesis inhibition counterscreen; max response, %; 12% of 300,000 active; AID 2314; in the data active = max response mostly above about 13%, no sharp cut-off; inactive = mostly below about 14%; also: read at 38.3 µM for the half of the compounds with a filed dose; 0% is about no effect
FBPA Giardia inh – Giardia lamblia aldolase inhibition. A8B2U2. purified Giardia FBPA. Potency, µM (titrated, usually from 59.6 µM), inactives show at the top dose activity, negative = inhibition, hits mostly inhibitors. 0.71% of 290,000 active; also: potency is read from the fitted curve at half-maximal effect; % is scaled to controls: 0 for no effect and ±100 for the full control effect; nearly all actives have a fitted effect of over 55% in size
Target sequence (A8B2U2 whole entry, looked up): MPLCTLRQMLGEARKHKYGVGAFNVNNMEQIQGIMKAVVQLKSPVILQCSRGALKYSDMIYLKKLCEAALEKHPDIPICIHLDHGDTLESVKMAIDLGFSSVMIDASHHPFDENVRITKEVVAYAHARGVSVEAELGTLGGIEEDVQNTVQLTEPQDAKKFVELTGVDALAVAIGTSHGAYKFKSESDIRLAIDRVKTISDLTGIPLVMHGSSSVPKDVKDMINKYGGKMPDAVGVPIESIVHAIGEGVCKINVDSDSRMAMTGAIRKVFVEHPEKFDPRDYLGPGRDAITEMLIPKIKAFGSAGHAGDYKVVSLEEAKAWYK
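40 nM FBPA preincubated 10 min at RT with compound (up to 57.5 uM final), then substrate plus GAPDH/TPI/NAD/arsenate coupling and diaphorase/resazurin added. Fluorescence read after 20 min at RT, 525/598 nm.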
NS1 inh – influenza NS1 inhibition; AID 2326; 0.4% of 270,000 active; Potency, µM (top dose mostly 46.1 µM), for inactives: at the highest dose activity, positive = more growth; calls by dose curve; also: potency is read from the fitted curve at half-maximal effect; actives are rising curves; nearly all actives have a fitted effect of over 50% in size
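OD600 was taken as the measure of yeast growth restored by compound in an NS1-expressing S. cerevisiae strain. Cells had been washed out of glucose medium and diluted 1:100 into galactose -URA medium, pH 6.0.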
Pf growth 48h – P. falciparum growth inhibition at 48 hours (one generation); P. falciparum luciferase growth in erythrocytes, 48 h; Potency, µM (series often up to 28.7 µM), for the others: at the top dose activity change, negative = inhibition, hits mostly inhibitors; 5.9% of 310,000 active; also: potency is read from the fitted curve at half-maximal effect; % is scaled to controls: 0 for no effect and ±100 for the full control effect
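Here the parasites carry a stable luciferase gene and grow inside erythrocytes in Albumax-based RPMI medium with compound for one erythrocytic cycle. Activity is scored as loss of luminescent signal.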
* = called active by the depositor; i = inactive; ? = inconclusive; . = not tested or not shown; [ ] = dose if it differs, or a comment. An excerpt weighted towards active compounds, which were near 21% of everything screened. Unless noted, calls follow the shape of the dose curve; as a rule, active = well fitted curve in the direction sought with a large enough effect; inconclusive = small, poorly fitted or top-dose-only effect, or another doubt; inactive = no such curve, though single readings can be large; an effect the other way counts as inactive or inconclusive.

SMILES | Pf growth 96h | Shiga inhibitor | Cycloheximide cs | FBPA Giardia inh | NS1 inh | Pf growth 48h
C=CCCC/C=C(/C)C(OCc1ccc(OC)cc1)C(CC/C=C(\C)C(N)=O)OC (stereo unspecified) | . | . | . | -3%[12.9 µM] | . | .
CCN(C(=O)CCS(=O)(=O)c1cccc2nonc12)c1ccc(F)cc1 | ? | -9 | -4 | 13% | 4% | -7%
CCN=C1S/C(=C\c2sccc2C)C(=O)N1CC | -6% | 31* | 19* | 2% | -11% | 47%
CCC(=O)OCC(=O)[C@@]1(OC(=O)CC)[C@@H](C)C[C@@H]2[C@H]3CCC4=CC(=O)C=C[C@]4(C)[C@@]3(F)[C@@H](O)C[C@@]21C | . | -7 | 12 | -6% | . | .
CC(C)Oc1ccc(Br)cc1C(=O)N/N=C/c1c[nH]c2ccccc12 | -25% | -6 | 4 | 0% | -1% | ?
CN(C)S(=O)(=O)c1ccc(N2CCCC2)c(C(=O)NNC(=O)c2ccc(Br)cc2)c1 | 6% | . | . | . | . | 6%
N=C(N)S/C=C\C(=O)O | . | . | . | -28% | . | .
Cc1ccc(NC(=O)c2ccc(NCCc3ccccc3)c([N+](=O)[O-])c2)cc1F | 8.3µM* | -9 | -1 | -4% | -13% | 0%
O=C1Nc2ccccc2N=C(c2ccccc2)c2ccccc21 | ? | 17 | 20* | 5% | -5% | ?
N#Cc1nc(-c2cccs2)oc1NCc1ccc(Cl)cc1 | 1% | 9 | 10 | -10% | -19% | ?
c1ccc2c3c(ccc2c1)OCC1CONC31 (stereo unspecified) | 93% | 6 | 15 | 4% | . | 354%
O=C(/C=C/c1ccco1)NC(=S)Nc1ccc(C(=O)O)cc1 | 39% | 52* | 23* | ? | 4% | .
CC(Sc1ccc(Cl)cc1)C(=O)Nc1ccccc1-c1ccccc1 (stereo unspecified) | -2% | 10 | 3 | -7% | 8% | 2.3µM*
O=C(CCc1ccc(S(=O)(=O)N2CCOCC2)cc1)Nc1ccc2c(c1)OCCO2 | ? | 49* | 14* | -1% | 3% | ?
COc1ccc(-n2c(Cc3cccn3C)nnc2SCC(=O)Nc2ccc(C)cc2C)cc1 | 6% | -15 | -4 | -1% | -31% | ?
COC(=O)/C(=C1/Oc2ccc(C(C)(C)C)cc2S1)C(F)(F)F | ? | 10 | 50* | 0% | -9% | 57%
O=C(CCN1C(=O)C2C3C=CC(C3)C2C1=O)Nc1nccs1 (stereo unspecified) | ? | -4 | 8 | 4% | 2% | 23%
CN(C)CCCNC(=O)C(=O)NCC(c1cccs1)S(=O)(=O)c1ccc(F)cc1 (stereo unspecified) | 12% | . | . | . | . | 3%
CCOC(=O)C1=C(COC(=O)CCOc2ccccc2)NC(=O)NC1C (stereo unspecified) | ? | . | . | . | . | -20%
O=C(OCCN1CCOCC1)c1cccc(F)c1 | ? | 36 | 6 | -21% | 4% | 337%
COc1ccc(CN2C(=O)c3cccnc3C2Nc2ccc(OC)c(Cl)c2)cc1 (stereo unspecified) | . | -20 | -4 | -1% | -1% | 19%
Cc1ccc(S(=O)(=O)CC(c2ccccc2)N2CCOCC2)cc1 (stereo unspecified) | 9.3µM* | -13 | 1 | 8% | -6% | 2%
O=C(COC(=O)c1ccc(O)cc1O)Nc1cc(-c2ccccc2)nn1-c1ccccc1 | 4.7µM* | . | . | . | . | 12µM*
O=C1NC2CCc3nc4ccccc4c(=O)n3C2=Nc2ccccc21 (stereo unspecified) | 12µM* | 9 | -2 | 2% | 2% | 28%
CCOC(=O)C(CC)n1cnc2c(nnn2-c2ccc(OC)cc2)c1=O (stereo unspecified) | 47% | -8 | -4 | 3% | -1% | 14%
SMILES | Pf growth 96h | Shiga inhibitor | Cycloheximide cs | FBPA Giardia inh | NS1 inh | Pf growth 48h
CN(C)c1ccc(-c2nc3cnccn3c2Nc2ccc3c(c2)OCCO3)cc1 | ? | 87* | 31* | -5% | 1% | ?
Cn1cccc1/C=C1\SC(=S)N(Nc2ccccc2)C1=O | 1% | 51* | 37* | -1% | 0% | ?
O=C(/C=C/Nc1ccc(F)c(Cl)c1)c1ccco1 | . | 142* | 68* | ? | -12% | 89%
NC(=O)c1ccccc1-c1nc(-c2ccccc2)no1 | 147% | 95* | 44* | -1% | -15% | 88%
O=C(Nc1ccc(C(F)(F)F)cc1)c1ccccc1 | 217% | . | . | . | . | 323%
CCCCC1(C)Cc2ccccc2C(=S)N1 (stereo unspecified) | 32% | -9 | -3 | 0% | -26% | ?
COCCNC(=O)c1ccc2c3n(nc2c1)-c1ccc(Cl)cc1CO3 | 105% | 44* | 7.5* | 2% | -5% | 120%
Clc1cc(Cl)cc(C2=N[C@@H](Cc3ccccc3)CO2)c1 | . | i | 6 | 4%[89.2 µM] | . | .
C=CC[C@@](C(C)=O)(C(=O)OC)C(NC(=O)OC(C)(C)C)c1ccccc1 (stereo partly specified) | . | . | . | 2% | . | .
CCN1CCN(c2oc(-c3ccccc3)nc2S(=O)(=O)c2ccc(C)cc2)CC1 | 12µM* | . | . | . | . | 13µM*
CCN(CC)S(=O)(=O)c1ccc(C(=O)/C=C/c2ccc(-c3ccc([N+](=O)[O-])cc3)o2)cc1 | 19% | 1 | -3 | 0% | ? | 3%
CCN1CCN(C(=O)C(C)Sc2nnc3nc(C)cc(C)n23)CC1 (stereo unspecified) | 20% | . | . | . | . | 60%
C#CCOCCOCCOCCNc1nc(N2CCN(C(=O)[C@H]([C@@H](C)CC)n3cc([C@@H](N)Cc4ccc(O)cc4)nn3)CC2)nc(N2CCN(C(=O)[C@H](CCCCN)n3cc([C@@H](N)CC(C)C)nn3)CC2)n1 | 24% | -13 | 35* | -6% | 2% | 38%
C#CCOCCOCCOCCNc1nc(N2CCN(C(=O)[C@H](Cc3ccc(O)cc3)n3cc([C@@H](N)CC(C)C)nn3)CC2)nc(N2CCN(C(=O)[C@H](Cc3ccc(O)cc3)n3cc([C@@H](N)CC(C)C)nn3)CC2)n1 | ? | -9 | 0 | -9% | 9% | 9.3µM*
OC[C@@H](O)[C@H]1O[C@@H]2OC(C(Cl)(Cl)Cl)O[C@H]2[C@H]1O (stereo partly specified) | -5% | . | . | . | . | 7%
O=S(=O)(Nc1ccc(O)c(CN2CCCCC2)c1)c1ccccc1 | 0.59µM* | 31 | 12 | 1% | -1% | ?
CN(CC(=O)Nc1cccc(S(=O)(=O)NC2=NCCCCC2)c1)Cc1ccc(C(C)(C)C)cc1 | ? | -28 | -2 | -2% | -1% | ?
O=c1[nH]c(SCc2ccc(Cl)cc2)nc2ccccc12 | 13µM* | 21 | 3 | -3% | 6% | ?
O=C(NC1=NCCS1)c1ccc(Cl)c(S(=O)(=O)N2CCOCC2)c1 | -59%[5.75 µM] | 30 | 7 | 1% | . | ?
O=C(COC(=O)c1ccc(O)cc1O)c1ccc2c(c1)OCO2 | -11% | 92* | 76* | 11% | 1% | 32%
COc1ccccc1N1CCN(C(=O)COc2ccc(Cl)cc2Br)CC1 | 8.3µM* | 20 | 2 | 3% | -142% | -27%
O=S(=O)(c1cccs1)N1CN(C2CCCCC2)c2nc3ccccc3nc21 | 5.2µM* | 0 | -3 | 2% | 2% | 12µM*
O=C1N/C(=C\c2ccccc2)c2ccccc21 | . | 57* | 27* | -11% | -21% | 123%
COc1ccc(NC(=O)c2cccc(S(=O)(=O)N3CCCCC3)c2)c(OC)c1 | 2.9µM* | -4 | -2 | . | -1% | -2%
CCN(CC)C(=O)COc1ccc2c(c1)C(=O)CC(C)(C)O2 | 9.3µM* | 39 | 14 | 0% | . | -13%
O=C(CNS(=O)(=O)c1ccc(Br)cc1)N1CCN(c2ccc(F)cc2)CC1 | 13µM* | 3 | -1 | -1% | -3% | ?
